Results from PubChem BioAssay AID686978 (National Center for Advancing Translational Sciences (NCATS), 2013).
In all, about 420,000 compounds went through this assay and about 64,000 (15%) were called active. About 27% were inconclusive and are not listed. Calls follow the shape of the dose curve; as a rule, active = well fitted inhibition curve with a large enough effect; inconclusive = small, poorly fitted or top-dose-only effect; inactive = flat fitted curve, though single readings scatter. The list is a sample of the results. Entries that show only a call come without a potency.

experiment: qHTS for Inhibitors of human tyrosyl-DNA phosphodiesterase 1 (TDP1): qHTS in cells in absence of CPT; conditions: DT40 Tdp1-/- hTDP1 cells, no CPT, ATP luminescence, 48 h; activity change, negative = growth inhibition: at 46.2 µM (top of the series); also: nearly all actives have a fitted effect of over 55% in size
Summary of the method: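 DT40 Tdp1-/-;hTDP1 cells, no CPT (DMSO vehicle only), 400 cells/well; compounds pin-transferred; ≥48 hr, 37 °C; CellTiter-Glo 30 min RT dark, luminescence read.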
Potency is read from the fitted curve at half-maximal effect.

| SMILES | Potency |
| --- | --- |
| CC(C)OC(=O)CN1C(=O)C(=O)c2ccccc21 | 13 µM (active) |
| CCC1CCCCN1S(=O)(=O)Cc1ccccc1Cl (configuration not stated) | inactive |
| Cn1cnnc1SCC(=O)NNC(=O)COc1ccc(Br)cc1 | inactive |
| CCOC(=O)c1c(Cc2ccc(Cl)cc2)c[nH]c1C | inactive |
| CCCCN(C(=O)COc1ccc(NC(C)=O)cc1)C1CCS(=O)(=O)C1 (configuration not stated) | inactive |
| COc1ccc(OC)c(S(=O)(=O)Nc2c(C)nn(C)c2C)c1 | inactive |
| c1cc(-c2nn[nH]n2)ccc1CN1CCCCC1 | inactive |
| O=C(O)c1cccc(N2C(=O)Nc3ccccc3N2O)c1 | inactive |
| COc1ccc(N2CCN(C(=O)COc3ccc4c(C)cc(=O)oc4c3)CC2)cc1 | inactive |
| O=C(CNC(=O)OCc1ccccc1)Oc1cc2oc(=O)cc(-c3ccccc3)c2cc1Cl | 8.2 µM (active) |
| Cc1ccc(SCC(=O)Nc2ncc(C)s2)cc1 | inactive |
| COc1cccc(C(=O)NCC(=O)OCc2cc(=O)n3ccsc3n2)c1 | inactive |
| Cc1ccnc(NS(=O)(=O)c2ccc(NC(=O)c3ccc(S(=O)(=O)N4CCOCC4)cc3)cc2)n1 | inactive |
| O=C(NN1CCOCC1)c1cccc(F)c1 | inactive |
| COc1c(F)c(F)c(-c2csc(N)n2)c(F)c1F | inactive |
| Cc1cc(NC(=O)[C@H](C)NC(=O)c2ccco2)ccc1Br | inactive |
| O=C(CN1CCN(c2ccccn2)CC1)NCc1cccs1 | inactive |
| CCCC(C(=O)N1CCOCC1)N1C(=O)C2C3C=CC(C3)C2C1=O (configuration not stated) | inactive |
| C[C@H](NC(=O)NCCc1ccccc1)C(=O)O | inactive |
| O=C(NCCN1CCOCC1)c1cc(-c2cccs2)nc2ccccc12 | inactive |
| Cc1cccc(CCNC(=O)Cn2ncc3c([nH]c4ccc(C)cc43)c2=O)c1 | inactive |
| COc1ccc(CCNc2ncnc3onc(-c4ccc(Cl)cc4)c23)c(OC)c1 | 14.6 µM (active) |
| CC(Cc1cccs1)NC(=O)NC1CCCCC1 (configuration not stated) | inactive |
| COCCn1c(CN(Cc2ccccc2)Cc2ccccc2)nc2c1c(=O)n(C)c(=O)n2C | 25.9 µM (active) |
| Cc1ccccc1NC(=O)Nc1ccccc1N1CCCCC1 | 23.1 µM (active) |
| C=CC[C@@H](CC(=O)NCCO)C(=O)N[C@H](C)COC(=O)[C@@H](CC=C)CC(=O)OC(C)(C)C | inactive |

| SMILES | Potency |
| --- | --- |
| COc1ccc(CN2CCCC(C(=O)c3ccc(Cl)cc3)C2)cc1Cn1cncn1 (configuration not stated) | 18.4 µM (active) |
| CC(=O)c1ccc(NC(=O)C2CCCN2S(=O)(=O)c2cccs2)cc1 (configuration not stated) | inactive |
| CN(c1ccc(C(=O)NCc2ccccn2)cc1)S(C)(=O)=O | inactive |
| Cc1cccc(C(=O)N2CCC(c3nc4ccccc4s3)CC2)c1 | inactive |
| COc1ccc(S(=O)(=O)N(CC(=O)NCc2ccco2)c2ccc(F)cc2)cc1 | inactive |
| Cc1ccc(OCC(=O)Nc2ccc(OCc3cc(=O)n4c(C)csc4n3)cc2)cc1C | inactive |
| CC(C)CC(=O)c1c[nH]c(C(=O)NCc2ccccc2)c1 | inactive |
| COc1ccc(C(C)NC(=S)NC2CCCCC2)cc1OC (configuration not stated) | inactive |
| CC(C)(C)S(=O)(=O)c1ccccc1-c1noc(-c2ccccc2)c1C(N)=O | inactive |
| CC(C)NC(=O)NCCCCCCS(C)=O (configuration not stated) | inactive |
| COC(C[C@@H](O)[C@H](C)[C@H](O)COCc1ccccc1)OC | inactive |
| CCOc1ccc(N(Cc2ccccc2)C(=O)c2nc(SCC)ncc2Cl)cc1 | 6.51 µM (active) |
| Cc1ccccc1OCC(=O)Nc1ccc(N2CCN(C(=O)C(C)C)CC2)c(Cl)c1 | 6.51 µM (active) |
| CSC1=NC2(C)CCCCC2C12C=CC(=O)C=C2 (configuration not stated) | inactive |
| Cc1cc2cc3c(N)[nH]nc3nc2cc1C | inactive |
| COc1ccc(C)cc1-n1c(-c2ccc(C)cc2)cc2c1CC(C)(C)CC2=O | 8.2 µM (active) |
| O=C(N/N=C/c1ccco1)c1ccc(NC(=O)C2CC2)cc1 | inactive |
| CCc1noc(C)c1C(=O)N1CCN(S(=O)(=O)c2cccc(C(F)(F)F)c2)CC1 | inactive |
| Cc1nccn1CCCNC(=O)CC1C(=O)NCCN1Cc1ccc(Cl)c(F)c1 (configuration not stated) | inactive |
| O=C(O)C(c1ccccc1)N1C(=O)/C(=C\c2ccc(-c3cccc(Cl)c3)o2)SC1=S (configuration not stated) | inactive |
| O=C(c1ccccc1F)N1CCN(S(=O)(=O)c2ccc(Br)cc2)CC1 | inactive |
| O[C@H]1C[C@H](c2ccc(Cl)cc2)N(Cc2cccs2)C[C@@H]1n1cc(C2CC2)nn1 | 14.6 µM (active) |
| CCCCN(C)Cc1c(C)[nH]c2ccc(Cl)cc2c1=O | inactive |
| CCOC(=O)C1=CCC(c2ccc(F)cc2)N(S(=O)(=O)c2ccc(C)cc2)C1 (configuration not stated) | 18.4 µM (active) |
| O=C1/C(=C/c2ccc(F)cc2)SC(=S)N1NS(=O)(=O)c1ccccc1 | inactive |
| CC(=O)c1ccc(S(=O)(=O)N2CCC(Oc3ccc(-n4cnnn4)cc3)CC2)cc1 | inactive |
